Measurements reported in PubChem BioAssay.
Active and inactive are the calls of the source.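 Rule for the calls, unless noted: active = inhibition at or above 50% relative to wild type and mutant plate controls; inactive = inhibition below 50%.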

How the values were obtained:
[1] = inhibitors of TNFa-induced NFkB p65 translocation, primary screen, imaging, HUVEC, MLSMR starter and 10KST1 sets (AID 438;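 active = inhibition above 20% together with a positive visual image hit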;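 note: compound added about 3h40 before a 20 min TNFalpha stimulation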;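 for inhibition: signal is the nuclear over cytoplasmic p65 intensity ratio per well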); conditions: HUVEC TNFa-induced p65 nuclear translocation; cell count: measured here: nuclei count (cytotoxicity indicator), at 2.08 µM; inhibition: at 2 µM, stronger effect = higher value, 0% TNFa-plus-vehicle, 100% no-TNFa wells
[2] = reduction of polyQ htt aggregates in cells – imaging, exon1htt(103Q)mCFP cells, high-content imaging, primary screen (AID 483;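 active = visual image review flags a hit and inhibition of aggregation exceeds 20%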;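 note: compound exposure lasted 3 days before fixation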;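 for nuclei count: percent of the per-plate median nuclei count of sample wells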); conditions: exon1htt(103Q)mCFP cell line, aggregate imaging, at 2 µM; inhibition of aggregation: stronger effect = higher value; nuclei count: measured here: cell count, toxicity
[3] = endothelial E-selectin expression blockers – imaging, HUVEC, immunofluorescence, MLSMR starter and 10KST1 sets, primary screen (AID 487;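 active = visually confirmed hit in the image check and inhibition above 20%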;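 for inhibition: signal is fraction of cell area covered by stained E-selectin grains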;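 for nuclei count: 100% = median nuclei count of all wells on the same plate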); conditions: HUVEC TNFalpha-induced E-selectin immunofluorescence imaging, at 2 µM; inhibition: stronger effect = higher value; nuclei count: measured here: cell number, toxicity
[4] = Primary imaging screen for DUSP6 inhibitors that restore phospho-Erk in transfected HeLa cells, chemical complementation (AID 609;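 active = compounds giving at least 50% inhibition in the cell-based MKP-3 phosphatase rescue imaging test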;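 for inhibition: phospho-Erk level distribution per well compared with pooled transfected vehicle control wells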); conditions: HeLa MKP-3 transfected, phospho-Erk imaging KS statistic, at 10 µM, cells stimulated with TPA for 15 min
[5] = target: Dual specificity protein phosphatase 6 (Homo sapiens) (UniProt Q16828); assay: as above; conditions: HeLa MKP-3 transfected, phospho-Erk imaging KS statistic; at 10 µM; stronger effect = higher value; cells stimulated with TPA for 15 min
[6] = target: Voltage-gated potassium channel subunit beta-2 (Rattus norvegicus) (UniProt P62483); assay: inhibitors of rat Kvbeta2 reductase activity – biochemical, NADPH fluorescence, primary screen (AID 622;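 active = fluorescence slope higher than the sample average by over 3 SD, cut at about -0.22 in these data, passing the limit was not always enough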;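 note: slope of raw intensity against log time taken from 70 to 1610 s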); conditions: recombinant KvBeta, 4-cyanobenzaldehyde reduction, at 10 µM, stronger effect = higher value
[7] = target: Voltage-gated potassium channel subunit beta-2 (Rattus norvegicus) (UniProt P62483); assay: enhancers of rat Kvbeta2 NADPH turnover – biochemical, NADPH fluorescence, primary screen (AID 623;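 active = NADPH fluorescence slope more negative than the mean of all samples by about 3 SD, 99.7% confidence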;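 note: fluorescence intensity change per second fitted from 20 to 320 s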); conditions: Recombinant KvBeta, NADPH fluorescence decrease slope, 10 min; at 10 µM; stronger effect = lower value
[8] = target: Alpha-2C adrenergic receptor (Homo sapiens) (UniProt P18825); assay: compounds altering alpha2C-coupled GIRK flux – cell-based, HEK293 alpha2C/GIRK1/2, thallium flux, primary screen (AID 624;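 active = fluorescence slope after compound addition differing from the mean of all screened samples at 99.7% confidence, in either direction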;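 note: slope of fluorescence ratio to pre-addition baseline per second over 15 to 24 s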); conditions: thallium flux BTC fluorescence, at 10 µM, actives lie on both sides
[9] = target: Muscarinic acetylcholine receptor M4 (Homo sapiens) (UniProt P08173); assay: M4-linked GIRK flux change, two-sided – cell-based, HEK293 M4/GIRK, thallium flux, BTC-AM, M4 allosteric agonist project, primary screen (AID 625;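 active = fluorescence slope after compound addition differing from the mean of all tested samples at 99.7% confidence, mostly higher but some lower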;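 note: thallium influx through GIRK channels coupled to M4 in HEK293 cells with BTC-AM dye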); conditions: at 10 µM, actives lie on both sides
[10] = inhibitors of larval lipid processing in zebrafish, primary screen, whole organism, PED6 fluorescence, gall bladder and intestine (AID 686;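 active = a full or partial loss of lipid-probe fluorescence in the fish gall bladder, intestine or both, judged by eye; inactive = no fluorescence loss, or compound toxic to the fish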;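 note: larvae 5 to 7 days old with five fish per well; signal comes from phospholipase A2 cleavage of quenched PED6 carried via bile; overnight exposure to compound and PED6 before scoring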); conditions: Zebrafish larvae PED6 lipid processing, fluorescence scoring; screened at 20 µM (by protocol)
[11] = loss of swimming-algae plug formation – whole organism, Chlamydomonas reinhardtii, WT vs cilia-less mutant, absorbance, 96-well, primary screen (AID 463189); conditions: Chlamydomonas reinhardtii gravitaxis, OD600 absorbance, 2 days; at 10 µM; stronger effect = higher value;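 note: 0% = wild type cc124 cells in DMSO and 100% = ciliumless bld1 mutant cells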
[12] = blockers of RIG-like receptor reporter activation – cell-based, Sendai virus stimulus, luciferase, 10K MLSCN set, TLR/RLR signaling modifier project, primary screen (AID 602276;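 active = inhibition at or above 50% at 10 µM; inactive = inhibition below 50%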;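 note: firefly luciferase from ISG56 promoter only with Renilla not read in this screen; 0% = Sendai virus plus DMSO and 100% = medium plus DMSO without virus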); conditions: HEK293 RL24 IRF3 luciferase reporter, at 10 µM, stronger effect = higher value
[13] = TLR3 IRF3 reporter activation blockers – cell-based, poly I:C stimulus, luciferase, 10K MLSCN set, primary screen (AID 602277;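 active = inhibition of the reporter signal at or above 50%; inactive = inhibition below 50%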); conditions: HEK293-TLR3 RL24 IRF3 luciferase reporter, at 10 µM, stronger effect = higher value
[14] = measured here: cell density z-score
[15] = measured here: nuclear c-Myc green intensity z-score
[16] = measured here: nuclear pErk red intensity z-score, stronger effect = higher value

Sequence of Alpha-2C adrenergic receptor (Homo sapiens) (P18825 whole entry, looked up): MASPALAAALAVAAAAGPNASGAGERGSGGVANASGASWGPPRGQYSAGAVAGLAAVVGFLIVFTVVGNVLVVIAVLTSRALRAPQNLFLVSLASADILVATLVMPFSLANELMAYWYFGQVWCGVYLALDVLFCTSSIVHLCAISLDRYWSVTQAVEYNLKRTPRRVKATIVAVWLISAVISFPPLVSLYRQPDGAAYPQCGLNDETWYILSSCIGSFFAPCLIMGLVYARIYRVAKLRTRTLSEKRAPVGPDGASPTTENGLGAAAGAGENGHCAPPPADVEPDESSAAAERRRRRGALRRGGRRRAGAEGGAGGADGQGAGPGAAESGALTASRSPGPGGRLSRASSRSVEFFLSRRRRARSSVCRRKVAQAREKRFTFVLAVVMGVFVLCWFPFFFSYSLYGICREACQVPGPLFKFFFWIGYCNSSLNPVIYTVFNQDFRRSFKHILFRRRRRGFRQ
Sequence of Voltage-gated potassium channel subunit beta-2 (Rattus norvegicus) (P62483 whole entry, looked up): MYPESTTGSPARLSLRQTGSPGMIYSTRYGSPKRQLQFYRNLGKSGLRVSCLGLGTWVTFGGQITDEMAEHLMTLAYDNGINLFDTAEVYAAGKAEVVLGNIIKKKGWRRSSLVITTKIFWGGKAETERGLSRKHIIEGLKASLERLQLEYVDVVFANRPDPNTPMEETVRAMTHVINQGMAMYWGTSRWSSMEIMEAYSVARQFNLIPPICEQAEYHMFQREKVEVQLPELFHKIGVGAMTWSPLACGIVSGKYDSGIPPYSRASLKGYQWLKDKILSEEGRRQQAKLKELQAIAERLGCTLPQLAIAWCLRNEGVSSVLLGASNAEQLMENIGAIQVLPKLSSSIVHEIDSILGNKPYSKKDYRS
Sequence of Dual specificity protein phosphatase 6 (Homo sapiens) (Q16828 whole entry, looked up): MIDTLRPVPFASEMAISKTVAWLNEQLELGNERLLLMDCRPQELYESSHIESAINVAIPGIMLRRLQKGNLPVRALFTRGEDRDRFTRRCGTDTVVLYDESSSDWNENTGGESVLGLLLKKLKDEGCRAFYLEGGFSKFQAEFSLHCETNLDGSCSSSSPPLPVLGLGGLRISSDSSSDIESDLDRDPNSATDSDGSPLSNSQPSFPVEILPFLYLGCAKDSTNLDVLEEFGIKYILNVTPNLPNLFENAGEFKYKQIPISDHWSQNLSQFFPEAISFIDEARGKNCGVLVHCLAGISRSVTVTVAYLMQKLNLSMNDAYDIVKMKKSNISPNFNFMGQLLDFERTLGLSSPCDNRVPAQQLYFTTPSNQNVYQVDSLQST
Sequence of Muscarinic acetylcholine receptor M4 (Homo sapiens) (P08173 whole entry, looked up): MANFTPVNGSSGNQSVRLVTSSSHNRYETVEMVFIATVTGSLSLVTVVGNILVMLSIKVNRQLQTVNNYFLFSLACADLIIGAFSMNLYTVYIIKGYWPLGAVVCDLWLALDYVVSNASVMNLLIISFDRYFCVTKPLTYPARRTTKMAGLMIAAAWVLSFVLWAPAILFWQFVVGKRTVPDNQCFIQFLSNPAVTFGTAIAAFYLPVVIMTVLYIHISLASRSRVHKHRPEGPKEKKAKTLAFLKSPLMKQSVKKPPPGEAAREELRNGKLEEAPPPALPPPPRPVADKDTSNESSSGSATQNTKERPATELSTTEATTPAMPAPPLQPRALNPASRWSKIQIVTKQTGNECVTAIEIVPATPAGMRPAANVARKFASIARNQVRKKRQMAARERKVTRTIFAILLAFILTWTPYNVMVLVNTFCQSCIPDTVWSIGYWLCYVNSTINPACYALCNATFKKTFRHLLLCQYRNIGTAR

SMILES | cell count [1] | inhibition [1] | inhibition of aggregation [2] | nuclei count [2] [%] | inhibition [3] | nuclei count [3] [%] | z-score [4, 14] | z-score [4, 15] | z-score [4, 16] | inhibition [5] | fluorescence slope [6] | NADPH fluorescence slope [7] | slope [8] | fluorescence slope [9] | outcome [10] | inhibition [11] | inhibition [12] | inhibition [13]
COCCNC(=O)c1c(N)n(CCC2=CCCCC2)c2nc3ccccc3nc12 | 661 | -11.4% (inactive) | -0.5% (inactive) | 101 | -22.2% (inactive) | 149 | 1.39 | -1.83 | -0.195 | 20.2% (inactive) | -0.0792 (inactive) | -5.5e-06 (inactive) | 0.00496 (inactive) | 0.00724 (inactive) | inactive | 25.3% (inactive) | 6.4% (inactive) | 8.21% (inactive)
Cc1nnc(SCC(=O)N2CCC(C(N)=O)CC2)s1 | 423 | -2.2% (inactive) | -4.3% (inactive) | 87.6 | -80.5% (inactive) | 137 | -1.3 | -0.207 | -0.854 | -3.95% (inactive) | -0.418 (inactive) | -3.7e-05 (inactive) | 0.00689 (inactive) | 0.00524 (inactive) | inactive | 29.5% (inactive) | 7.88% (inactive) | 7.15% (inactive)
O=C(Nc1nccs1)NC(C(F)(F)F)C(F)(F)F | 620 | 10.3% (inactive) | -10.4% (inactive) | 101 | 14.4% (inactive) | 95.3 | 0.47 | -0.00766 | -0.375 | 3.49% (inactive) | -0.522 (inactive) | -4.1e-05 (inactive) | 0.00624 (inactive) | 0.00652 (inactive) | inactive | 28.7% (inactive) | 22.5% (inactive) | 33.5% (inactive)
O=C(NCC(F)(F)F)N1CCOCC1 | 663 | 11.2% (inactive) | 14.7% (inactive) | 106 | -23.9% (inactive) | 102 | 0.272 | 0.0222 | 0.9 | -13.3% (inactive) | -0.508 (inactive) | -3.8e-05 (inactive) | 0.0049 (inactive) | 0.00517 (inactive) | inactive | 33.2% (inactive) | 9.24% (inactive) | 15.3% (inactive)
CCOC(=O)c1[nH]c2ccc(OC)cc2c1NC(=O)CCN1CCC(C)CC1 | 568 | -0.3% (inactive) | 6.8% (inactive) | 110 | -54.8% (inactive) | 115 | 0.39 | -0.288 | -0.933 | -8.59% (inactive) | -0.339 (inactive) | -3.9e-05 (inactive) | 0.00576 (inactive) | 0.00353 (inactive) | inactive | 29.3% (inactive) | -0.0655% (inactive) | 13.6% (inactive)
CCOC(=O)C1=C(N)c2ccccc2CC1C(C)C (stereo not given) | 579 | 9% (inactive) | -22.6% (inactive) | 108 | -86.6% (inactive) | 124 | 2.18 | -1.31 | -0.876 | 4.72% (inactive) | -0.46 (inactive) | -2.5e-05 (inactive) | 0.00503 (inactive) | 0.00588 (inactive) | inactive | 36% (inactive) | 17.7% (inactive) | 26.3% (inactive)
CCOC(=O)c1[nH]c2cc(OC)c(OC)cc2c1NC(=O)C(C)N1CCN(Cc2ccccc2)CC1 (stereo not given) | 541 | -4.7% (inactive) | 10.2% (inactive) | 106 | -11.1% (inactive) | 140 | 0.355 | -0.877 | -1.74 | 13.9% (inactive) | -0.0434 (active) | 2.3e-06 (inactive) | 0.00443 (inactive) | 0.00565 (inactive) | inactive | 19.7% (inactive) | -0.312% (inactive) | 3.3% (inactive)
CCN(CC)CCCN1C(=O)C(=O)/C(=C(/O)c2ccccc2)C1c1ccccn1 (stereo not given) | 528 | -5.4% (inactive) | 5.1% (inactive) | 104 | -45% (inactive) | 121 | 0.55 | -1.39 | -0.0355 | 7.7% (inactive) | -0.473 (inactive) | -3.7e-05 (inactive) | 0.00741 (inactive) | 0.00518 (inactive) | inactive | 8.25% (inactive) | 2.69% (inactive) | 1.93% (inactive)
CC1(C(=O)CSc2nc3ccccc3s2)CCC(=O)O1 (stereo not given) | 609 | -11.4% (inactive) | -14.5% (inactive) | 78.9 | -179% (inactive) | 131 | 0.414 | -1.1 | -0.368 | -4.27% (inactive) | -0.471 (inactive) | -0.000167 (inactive) | 0.00616 (inactive) | 0.00529 (inactive) | inactive | 6.36% (inactive) | 6.48% (inactive) | 21.8% (inactive)
CCOC(=O)CSC1=C(C#N)C(c2ccc(C)cc2)C(C(=O)OC)C(=O)N1 (stereo not given) | 643 | 4.3% (inactive) | -1.7% (inactive) | 81.9 | -39.2% (inactive) | 133 | 0.598 | 0.472 | -0.921 | 2.92% (inactive) | -0.474 (inactive) | -8.1e-06 (inactive) | 0.00434 (inactive) | 0.00679 (inactive) | inactive | 6.69% (inactive) | -15.1% (inactive) | -12.7% (inactive)
